± gives the uncertainty stated by the source. Over roughly 9,900 compounds, “viability index relative to DMSO control” has its median near 1; the lowest 2% begin near 0.85. What follows is part of a selection rich in the lowest values, with near analogues and random picks from the rest.
System: Plasmodium falciparum NF54 stage V gametocytes
Assay: viability index relative to DMSO control (fraction); higher = less gametocyte killing
Conditions: 2.5 µM, incubation time: 72 h
Method: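 Broad DOS informer set and blood-stage-active DOS compounds screened in duplicate at 2.5 µM against P. falciparum NF54 stage V gametocytes with the serum-free one-step SaLSSA (1536-well): 72 h at 37 °C under low oxygen, then saponin lysis and MitoTracker Red CMXRos staining, with high-content imaging. Viability index = viable-object count divided by the plate mean of DMSO wells (0 = killed, about 1 = inactive).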

[1] = library set: Broad Institute DOS
[2] = library set: Broad Institute Blood Stage

Row | Structure (SMILES) | viability index [1] | viability index [2]
1 | COc1ccc2c3c([nH]c2c1)[C@@H](CO)N(C[C@]31CCN(CC1)C(=O)Cc1cccnc1)S(=O)(=O)c1ccc(C)cc1 | 0.827 ± 0.019 | 
2 | C[C@H]1CN([C@@H](C)CO)C(=O)Cc2cc(N(C)C)ccc2O[C@@H]1CN(C)C(=O)NC1CCCCC1 | 0.883 ± 0.058 | 
3 | N#C[C@H]1[C@@H](c2ccc(-c3cccc(F)c3)cc2)[C@H](CO)N1C(=O)NC1CCCC1 | 1.055 ± 0.0015 | 
4 | CC(C)NC(=O)N1[C@H](C#N)[C@H](c2ccc(C#CC3CCCCC3)cc2)[C@@H]1CO |  | 0.822 ± 0.041
5 | O=C(Nc1ccccc1)N1C[C@@H]2N[C@H](C1)[C@H]2c1ccc(-c2ccccc2F)cc1 | 1.1 ± 0.05 | 
6 | CN1c2ccc(-c3ccc(F)cc3)cc2[C@@H]2[C@@H](CCN2C(=O)Cc2cccnc2)[C@@H]1CO | 1.09 ± 0.061 | 
7 | COc1ccc2c3c([nH]c2c1)[C@H](CO)N(Cc1ccc(Cl)cc1)C[C@]31CN(C1)S(C)(=O)=O | 0.931 ± 0.066 | 
8 | CCCNC(=O)N1[C@H](C#N)[C@@H](c2ccc(C#Cc3cccc(F)c3)cc2)[C@@H]1CO | 0.981 ± 0.013 | 
9 | CCCNC(=O)N1[C@H](C#N)[C@H](c2ccc(C#Cc3ccc(F)cc3)cc2)[C@@H]1CO |  | 0.844 ± 0.021
10 | CN(C)CC(=O)N1[C@H](C#N)[C@@H](c2ccc(C#CC3CCCCC3)cc2)[C@H]1CO | 1.05 ± 0.039 | 
11 | C[C@@H]1CCCCO[C@H](CN(C)Cc2ccc(Cl)c(Cl)c2)[C@@H](C)CN([C@H](C)CO)C(=O)c2cc(NC(=O)c3ccncc3)ccc2O1 | 1.05 ± 0.047 | 
12 | N#C[C@@H]1[C@@H](c2ccc(-c3cccc(F)c3)cc2)[C@H](CO)N1C(=O)NC1CCCC1 | 0.935 ± 0.064 | 
13 | O=C(c1ccc(F)cc1)N1C[C@@H]2N[C@H](C1)[C@H]2c1ccc(-c2cccnc2)cc1 | 1.08 ± 0.12 | 
14 | C/C=C/c1ccc([C@@H]2[C@@H](CO)N3C(=O)CN(S(=O)(=O)c4ccccc4)C[C@H]23)cc1 | 1.11 ± 0.026 | 
15 | CN(C)CC(=O)N1C[C@@H]2N[C@H](C1)[C@H]2c1ccc(-c2ccccc2F)cc1 | 0.832 ± 0.011 | 
16 | N#C[C@H]1[C@@H](c2ccccc2-c2ccccc2F)[C@@H](CO)N1C(=O)c1cccc(F)c1 | 1.16 ± 0.25 | 
17 | CCS(=O)(=O)N1CC[C@@]2(CC1)CN([C@@H](CO)c1[nH]c3cc(OC)ccc3c21)S(=O)(=O)c1ccc(C)cc1 | 0.934 ± 0.052 | 
18 | C/C=C/c1ccc([C@H]2[C@@H](CO)N3CCCCN(S(=O)(=O)c4ccc(OC)cc4)C[C@@H]23)cc1 | 0.972 ± 0.078 | 
19 | O=C(Nc1ccccc1)N1C[C@@H]2N[C@H](C1)[C@@H]2c1ccc(-c2ccccc2F)cc1 | 1.03 ± 0.08 | 
20 | Cc1cccc(-c2ccc([C@@H]3[C@@H]4CN(C(=O)c5ccncc5)C[C@H]3N4)cc2)c1 | 1.09 ± 0.12 | 
21 | CCCNC(=O)N1[C@H](CO)[C@H](c2ccc(C#Cc3cccc(F)c3)cc2)[C@@H]1C#N | 1.09 ± 0.027 | 
22 | COc1ccc2c3c([nH]c2c1)[C@H](CO)N(C[C@]31CCN(CC1)C(=O)Cc1cccnc1)S(=O)(=O)c1ccc(C)cc1 | 0.75 ± 0.079 | 
23 | N#Cc1cccc(-c2ccc([C@@H]3[C@@H]4CN(C(=O)c5ccc6c(c5)OCO6)C[C@H]3N4)cc2)c1 | 0.896 ± 0.077 | 
24 | CN(C)CC(=O)N1C[C@@H]2N[C@H](C1)[C@@H]2c1ccc(-c2ccccc2F)cc1 | 0.745 ± 0.074 | 

Row | Structure (SMILES) | viability index [1] | viability index [2]
25 | O=C(Cc1cccnc1)N1CC(=O)N2[C@@H](CO)[C@H](c3ccc(/C=C/c4ccccc4)cc3)[C@@H]2C1 | 1.015 ± 0.0057 | 
26 | O=C(C[C@@H]1C=C[C@H](NC(=O)Nc2ccccc2F)[C@@H](CO)O1)NCc1ccc(-c2ccccc2)cc1 | 1.11 ± 0.14 | 
27 | O=C(C1CCCCC1)N1C[C@@H]2N[C@H](C1)[C@H]2c1ccc(-c2ccccc2F)cc1 | 1.08 ± 0.092 | 
28 | CCc1nc(N2[C@@H](C#N)[C@H](c3ccccc3-c3ccccc3C)[C@@H]2CO)sc1C | 0.81 ± 0.063 | 
29 | N#Cc1ccc(-c2ccc([C@H]3[C@@H]4CN(C(=O)c5cccnc5)C[C@H]3N4)cc2)cc1 | 1.15 ± 0.046 | 
30 | O=C(N[C@@H]1C=C[C@@H](CC(=O)N2CCN(c3ccccc3)CC2)O[C@@H]1CO)c1ccccc1 | 1.11 ± 0.12 | 
31 | N#Cc1cccc(-c2ccc([C@H]3[C@@H]4CN(C(=O)c5ccc6c(c5)OCO6)C[C@H]3N4)cc2)c1 | 1.09 ± 0.072 | 
32 | CN(C)C(=O)c1cccc(-c2cccc(-c3nc(C(=O)N4CCCCC4)cc4c3[C@H](CCO)N([S@@](=O)C(C)(C)C)C4)c2)c1 | 1.04 ± 0.0013 | 
33 | COc1ccc2c3c([nH]c2c1)[C@@H](CO)N(C[C@]31CN(C1)C(=O)Cc1cccnc1)S(C)(=O)=O | 1.06 ± 0.048 | 
34 | COc1ccc2c3c([nH]c2c1)[C@H](CO)N(C[C@]31CN(C1)C(=O)Cc1cccnc1)S(C)(=O)=O | 1.08 ± 0.04 | 
35 | CN(C)CC(=O)N1[C@H](C#N)[C@H](c2ccc(C#CC3CCCCC3)cc2)[C@@H]1CO | 0.981 ± 0.11 | 
36 | O=C(C[C@H]1C=C[C@@H](NC(=O)c2ccncc2)[C@H](CO)O1)NCC1CC1 | 1.029 ± 0.0019 | 
37 | O=C(Cc1ccncc1)N1CC[C@@H]2[C@H]1c1cc(-c3ccccc3F)ccc1N[C@@H]2CO | 1.03 ± 0.046 | 
38 | Cc1noc(C)c1NC(=O)N[C@@H]1C=C[C@@H](CC(=O)Nc2ccc(-c3ccccc3)cc2)O[C@@H]1CO | 0.979 ± 0.1 | 
39 | CCS(=O)(=O)N1CC[C@@]2(CC1)CN([C@H](CO)c1[nH]c3cc(OC)ccc3c21)S(=O)(=O)c1ccc(C)cc1 | 1 ± 0.046 | 
40 | COCC(=O)N1[C@@H]2CN(C)c3ccccc3[C@@H]2[C@@H]1CO | 1.05 ± 0.034 | 
41 | COc1ccc(CN2C[C@]3(CN(C3)S(=O)(=O)c3ccc(C)cc3)c3c([nH]c4cc(OC)ccc34)[C@H]2CO)cc1 | 0.793 ± 0.014 | 
42 | CN(C)CC(=O)N1C[C@@H]2N[C@H](C1)[C@@H]2c1ccc(C2=CCCCC2)cc1 | 0.898 ± 0.013 | 
43 | O=C1CNC[C@@H]2[C@H](c3ccc(C#CC4CCCCC4)cc3)[C@@H](CO)N12 | 1.06 ± 0.067 | 
44 | CCCC(=O)N1C[C@@]2(C1)CN([C@H](CO)c1[nH]c3cc(OC)ccc3c21)S(=O)(=O)c1ccc(C)cc1 | 0.946 ± 0.074 | 
45 | CCCC(=O)N1CC[C@@]2(CC1)CN([C@@H](CO)c1[nH]c3cc(OC)ccc3c21)S(=O)(=O)c1ccc(C)cc1 |  | 0.655 ± 0.046
46 | COc1ccc2c3c([C@@H](CO)N(C[C@]33CN(C3)C(=O)c3ccccc3F)C(=O)Nc3ccccc3F)n(C)c2c1 | 0.97 ± 0.053 | 
47 | COc1ccc(NC(=O)N(C)C[C@@H]2Oc3ccc(NC(=O)Nc4cccc5ccccc45)cc3CC(=O)N([C@@H](C)CO)C[C@H]2C)cc1 | 1.03 ± 0.033 | 
48 | N#Cc1ccc(-c2ccc([C@@H]3[C@@H]4CN(C(=O)c5cccnc5)C[C@H]3N4)cc2)cc1 | 0.81 ± 0.2 | 

Row | Structure (SMILES) | viability index [1] | viability index [2]
49 | C[C@H](CO)N1C[C@H](C)[C@H](CN(C)C(=O)Nc2cccc(C(F)(F)F)c2)OCc2cn(nn2)CCCC1=O | 1.01 ± 0.036 | 
50 | C[C@@H]1CN([C@@H](C)CO)C(=O)c2cc(NS(=O)(=O)c3cn(C)cn3)ccc2O[C@H]1CN(C)S(=O)(=O)c1ccc(F)cc1 | 1.06 ± 0.038 | 
51 | Cc1cccc(-c2ccc([C@H]3[C@@H]4CN(Cc5cccc(F)c5)C[C@H]3N4)cc2)c1 | 1.053 ± 0.0043 | 
52 | Cc1cccc(-c2ccc([C@@H]3[C@@H]4CN(Cc5cccc(F)c5)C[C@H]3N4)cc2)c1 | 0.816 ± 0.064 | 
53 | CCc1nc(N2[C@H](C#N)[C@@H](c3ccccc3-c3ccccc3C)[C@@H]2CO)sc1C | 1.07 ± 0.088 | 
54 | O=C(C1CC1)N1C[C@@H]2N[C@H](C1)[C@@H]2c1ccc(-c2ccccc2F)cc1 |  | 0.988 ± 0.046
55 | CCCC(=O)N1C[C@@]2(C1)CN([C@@H](CO)c1[nH]c3cc(OC)ccc3c21)S(=O)(=O)c1ccc(C)cc1 | 0.9841 ± 0.0028 | 
56 | Cc1cccc(-c2ccc([C@@H]3[C@@H]4CN(C(=O)CN(C)C)C[C@H]3N4)cc2)c1 | 0.477 ± 0.045 | 
57 | Cc1ccccc1-c1ccc([C@H]2[C@H]3CN(S(C)(=O)=O)CC(=O)N3[C@H]2CO)cc1 | 0.975 ± 0.047 | 
58 | CCc1nc(N2[C@@H](C#N)[C@@H](c3ccccc3-c3ccccc3C)[C@@H]2CO)sc1C | 1.08 ± 0.12 | 
59 | CN1CCN(C(=O)C[C@H]2CC[C@@H]3[C@H](COC[C@H](O)CN3C(=O)c3ccccc3F)O2)CC1 | 0.986 ± 0.019 | 
60 | C[C@@H]1CN([C@H](C)CO)C(=O)c2c(c3ccccc3n2C)-c2ccccc2CO[C@H]1CN(C)C(=O)[C@@H](Cc1ccccc1)N(C)C | 1.14 ± 0.11 | 
61 | COCC(=O)Nc1ccc2c(c1)C(=O)N(C)C[C@@H](OC)[C@H](C)CN(CCc1ccccc1)[C@H](C)CO2 | 1.05 ± 0.042 | 
62 | CO[C@@H]1CN(C)C(=O)c2ccc(NS(C)(=O)=O)cc2OC[C@@H](C)N(C(=O)CN(C)C)C[C@H]1C | 0.977 ± 0.055 | 
63 | N#Cc1ccc(-c2ccc([C@@H]3[C@@H]4CN(C(=O)Nc5ccc6c(c5)OCO6)C[C@H]3N4)cc2)cc1 | 0.56 ± 0.15 | 
64 | N#C[C@@H]1[C@H](c2ccc(-c3cccc(F)c3)cc2)[C@H](CO)N1C(=O)NC1CCCC1 | 0.743 ± 0.059 | 
65 | COc1ccc2c3c([nH]c2c1)[C@@H](CO)N(C[C@]31CCN(C)CC1)S(=O)(=O)c1ccccc1 | 1.04 ± 0.032 | 
66 | N#C[C@H]1[C@@H](c2ccccc2-c2cccc(F)c2)[C@H](CO)N1S(=O)(=O)c1cccc(F)c1 | 1.17 ± 0.1 | 
67 | Fc1cccc(-c2ccc([C@@H]3[C@@H]4CN(Cc5cncnc5)C[C@H]3N4)cc2)c1 | 1.04 ± 0.06 | 
68 | Cc1noc(C)c1S(=O)(=O)Nc1ccc2c(c1)C(=O)N([C@H](C)CO)C[C@@H](C)[C@H](CN(C)Cc1ccc(C(=O)O)cc1)OCCCC[C@@H](C)O2 | 1.07 ± 0.12 | 
69 | CCCNC(=O)Nc1ccc2c(c1)OC[C@@H](C)N(C(=O)C1CCOCC1)C[C@H](C)[C@H](OC)CN(C)C2=O | 0.996 ± 0.052 | 
70 | C[C@@H]1CN([C@@H](C)CO)C(=O)c2cc(NC(=O)Nc3ccccc3)ccc2O[C@H]1CN(C)Cc1ccccc1 | 0.979 ± 0.015 | 
71 | COc1ccc2c3c([nH]c2c1)[C@@H](CO)N(Cc1ccc(Cl)cc1)C[C@]31CN(C1)S(C)(=O)=O | 0.931 ± 0.095 | 
72 | Cc1ccc(S(=O)(=O)Nc2ccc3c(c2)C(=O)N([C@@H](C)CO)C[C@@H](C)[C@@H](CN(C)Cc2ccc(C(F)(F)F)cc2)O3)cc1 | 1.04 ± 0.07 | 

Reference: the supplement of paper PMC4723716
